Hit rate of the full screen: of about 53,000 sequences, about 3,700 (7%) were called active.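 The calls were made as follows: active = gene knockdowns whose robust z-score for IL-1 alpha signal is at least 2 or at most -2, so actives lie on both sides; inactive = the rest.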 Shown is part of a subset that was picked to be rich in actives.

The record followed here is PubChem BioAssay AID1508600 (Functional Genomics Laboratory (NCATS/FGL), 2020).

A short description of this experiment: Components of the Cytosolic LPS Sensing Pathway: Gene Identification via Genome-wide siRNA Screen.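 Also: robust z of the log signal after scaling to non-targeting control siRNA wells of the plate.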 The note with it: RAW264.7 macrophages, IL-1a HTRF, actives lie on both sides, screened at 100 nM (by protocol), cells primed 5 h with Pam3CSK4 first. The procedure, abridged: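 IL-1a HTRF of supernatants after 24 hour LipidA transfection of Pam3CSK4-primed (5 hours) RAW264.7 cells, 48h post-siRNA transfection (100 nM). Scores: percent of plate negative-control median, then log-based robust z-score.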
On to GGAUAGAAAAUCUGUGUUUTT against Trim60, for which the z-score is -0.401 (inactive).

For the sequence GGCAAAUCUGAACAACAUUTT against Agt, the z-score is 1.16 (inactive).

Turning to GCUAUGGUAGCUGAUAACATT against Rell1, the z-score is 1.21 (inactive).

For GGAUUUUGACAGUCUGUGUTT against Endou, the z-score was -0.438 (inactive).

On to GGUGCUUUUUUUGGAUCAATT against Olfr507, for which the z-score was -1.05 (inactive).

Consider CCUAAGGUACCAUUUUAAATT against Clp1, for which the z-score is 0.225 (inactive).

Turning to CGCAGGACAUUUGGUUUUGTT against Ssxb2, the z-score is 2.88 (active).

Take GGAGCAUCCUGGCAAACAGTT against Slc51b: the z-score is -1.32 (inactive).

In the case of GGCAGACAAUCAAUGAAAUTT against Padi4, the z-score is -0.451 (inactive).

Take GCUCACCCAACAAUAUCCATT against Slc17a8: the z-score is -0.881 (inactive).

As to GGAGAAGAAAAAGAUUAUCTT against Atp6v1d, the z-score was 1.07 (inactive).

On to GGCCGACCUUUCUAUCAAUTT against Rasip1, for which the z-score was -0.0174 (inactive).

As for GGUAACAAACUACAUUUGCTT against Pcdhb16, the z-score is 2.7 (active).

Regarding GUUCCACAAAGACCAUCAGTT against Olfr134, the z-score was 0.679 (inactive).

Consider GGUUUGAGGUAACACUAGATT against Vps39, for which the z-score is -0.125 (inactive).

Regarding CCUGAGUCUCGGUUCACAATT against Kif12, the z-score is -2.13 (active).

As for CCUCUUCAACAAACAAGCATT against Zscan22, the z-score was -0.379 (inactive).

For the sequence GCUUGGGUAAUAGAAAUCATT against Btnl1, the z-score was 0.6 (inactive).

Take CCCUCAUAACUAAUGCUGUTT against Pip5kl1: the z-score was -0.276 (inactive).

For the sequence GCCCAAUCUACACAGACCATT against Slc7a13, the z-score was -0.939 (inactive).

For CCCAGUUGACAGGAGACCATT against Hps6, the z-score is 1.13 (inactive).

As for CCUAAGAUUUUGGAACAAATT against Cenpm, the z-score was -0.47 (inactive).

On to GGACAAUGUGGUGCUGUCCTT against Slc34a3, for which the z-score is 0.492 (inactive).

Consider GGAAAGCAAGUCGUAAGCCTT against Mrps10, for which the z-score was -0.755 (inactive).

Consider GCUACAGGAUAAGUCCAAUTT against Kpnb1, for which the z-score was -2.01 (active).

Regarding CCGAAGACUAGCUAAUUUUTT against Sult1c1, the z-score is 1.17 (inactive).

On to GGUUGUGAAACGAUGCCCUTT against Trp63, for which the z-score was -0.512 (inactive).

As for GGCAUGGAAUGAGCUUUUCTT against Nr2e3, the z-score was 3.83 (active).

As for GGUCUUGCUAUUUGUGAUATT against Olfr1294, the z-score is 0.617 (inactive).

For GCCUGUUCUAGGUGACCUATT against Chd3, the z-score was 0.236 (inactive).

Take GGUGGUAAUUUUUCUCAGATT against Agxt2: the z-score is -1.74 (inactive).

With GGCGGUACCUCUUCUUCAUTT against Aipl1, the z-score is 2.32 (active).

Turning to GGCAGGAAAUUCAUUUUAATT against Zfy2, the z-score was -1.43 (inactive).

With CCAGGUGAAUUAAUAGUCUTT against Stk4, the z-score is 0.93 (inactive).

Take GCCAAACACUCGACUCUAATT against Gm11733: the z-score is -0.823 (inactive).

On to GCAGAGGGCAACUCGUAAGTT against Gm6034, for which the z-score is -0.843 (inactive).

As for GCUGGAUUCUGGUAAAUGGTT against Eif5a, the z-score was -0.836 (inactive).

As for GGACACUUCCAUGUGCUACTT against Cep19, the z-score is 2.14 (active).

Regarding GGUGGCCCAGUCUAAAGAATT against R74862, the z-score is 0.872 (inactive).

In the case of GGUUACCUAUUGGAUGACATT against Muc19, the z-score is -1.43 (inactive).

In the case of GGUACCUAGGAUGCUCUCATT against Ift140, the z-score was -2.23 (active).

As for “GGAUCUCGAAGUUACUGCATT against Dnajc5b”, the z-score is 1.77 (inactive).

On to GAAAUUCUUCCAGUGGAAGTT against Lrp2bp, for which the z-score is 0.958 (inactive).

For CCUGAACCACUUGUUAAAUTT against Rnf10, the z-score was 0.124 (inactive).

Consider GUCUGGAUAUUUGACACUATT against Tmem60, for which the z-score is -0.637 (inactive).

Regarding CGCCUACUGCUUCAGGAUATT against Cgrrf1, the z-score is 1.27 (inactive).

In the case of “GGAUUUUGUCGGCAAGGCCTT against Ap5s1”, the z-score was -3.12 (active).

Take GGAUUUGUCAUCCACUUCUTT against Sez6: the z-score was -1.79 (inactive).

As for CCUAAUCUCUUGUAGGUAUTT against AU018091, the z-score is 1.03 (inactive).

As for GGAGCAUUUUAUUCAGAUGTT against Rad23b, the z-score is 2.22 (active).

For the sequence GGAGAAAAUACAACUGUGATT against Ctrc, the z-score was -1.05 (inactive).

On to GGCUGAUGCAGACAGUUUCTT against Brap, for which the z-score is -0.655 (inactive).

For GGCAGGCAAUUCAAACAAUTT against Orm1, the z-score is -1.24 (inactive).

Turning to GGCCUACGAAGUGCAAAGATT against Sipa1l3, the z-score was -0.667 (inactive).

CCACACUUCCCUUAUUUAATT against Arpc5: the z-score was 1.35 (inactive).

Regarding GGCCUGACUUUUUGUCUUATT against Klhl15, the z-score was 1.09 (inactive).

Regarding GGCUGUUUUCUAUCCUAGGTT against Cd207, the z-score is -2.82 (active).

As for GCUCGAAGAAAGGCCCUGATT against B430306N03Rik, the z-score is -0.509 (inactive).

As to GGUCCAUUACGUGCGCUUATT against Cage1, the z-score is -0.00235 (inactive).

On to GCUCAUUGAGUACAAGACCTT against Ndufs2, for which the z-score is 1.76 (inactive).

Take GGAAAUUUGCCGGCCAAAUTT against Fam83a: the z-score is 0.557 (inactive).

As for GCAAGGAAAAUCUAUACCGTT against Rgs2, the z-score is -0.954 (inactive).

On to CCUAUCUCCCUGUUCGAUATT against Rab36, for which the z-score is -1.01 (inactive).

Regarding CCAAGCUACCAGGGUUUUUTT against Abcb9, the z-score was 2.1 (active).

In the case of GGUUAACGGAUCAACAUUUTT against Ube2d2a, the z-score is 1.71 (inactive).

Take GGAACAAGGAUGUAAAAUUTT against Olfr1090: the z-score is -0.751 (inactive).

For GCUAUCACUUUUCAUUAGATT against G0s2, the z-score is -0.902 (inactive).

Turning to GCGAGAUGGAAGGAUCUUGTT against Anapc13, the z-score was 5.28 (active).

Regarding GGUCCCAGACUGAGUGAAATT against Epo, the z-score was -0.302 (inactive).
